CYP2C19 inh – inhibitors of human CYP2C19. hit rate 21% among 96,000. inhibition, % at 5 µM. CYP2C19 Supersomes, luciferin-H EGE luminescence, 30 min. P33261;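 active = CYP2C19 inhibition above a set limit at 5 µM in the primary screen, cut at about 50% in these data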
Target sequence (P33261 whole entry, looked up): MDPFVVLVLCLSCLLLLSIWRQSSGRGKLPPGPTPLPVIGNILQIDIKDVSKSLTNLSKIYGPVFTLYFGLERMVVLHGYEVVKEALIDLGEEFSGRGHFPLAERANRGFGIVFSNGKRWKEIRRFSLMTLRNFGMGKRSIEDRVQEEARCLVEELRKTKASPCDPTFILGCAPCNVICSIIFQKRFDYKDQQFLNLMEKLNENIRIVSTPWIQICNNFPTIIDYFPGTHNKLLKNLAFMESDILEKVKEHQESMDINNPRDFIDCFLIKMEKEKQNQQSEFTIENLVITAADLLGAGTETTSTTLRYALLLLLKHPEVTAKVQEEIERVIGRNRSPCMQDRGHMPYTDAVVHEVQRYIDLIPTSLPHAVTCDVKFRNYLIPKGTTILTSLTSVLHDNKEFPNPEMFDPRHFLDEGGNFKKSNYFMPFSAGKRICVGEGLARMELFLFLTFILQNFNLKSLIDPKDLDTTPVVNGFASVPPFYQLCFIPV
CYP2C19 act – activators of human cytochrome P450 2C19; activation factor at 5 µM; AID 1025; 96,000 tested, under 10 active; recombinant CYP2C19, luciferin-H EGE luminescence; hits give high values; 0 = fully inhibited enzyme, 1 = untreated enzyme;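 active = activation factor of at least 2 at 5 µM in the primary screen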
CYP2C9 activ – activators of human CYP2C9; hit rate 1.4% among 96,000; recombinant CYP2C9, luciferin-H conversion, luminescence; hits give high values; factor 1 = untreated enzyme, 0 = blocked; P11712; activation factor at 5 µM;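 active = activation factor of 2 or more for CYP2C9 at a 5 µM dose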
CYP2C9 inhib – inhibitors of human CYP2C9. CYP2C9 Supersomes, luciferin-H conversion, luminescence. hit rate 20% among 96,000. P11712. inhibition, % at 5 µM;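 active = blocking of liver enzyme CYP2C9 beyond about 50% at 5 µM, limit read from the data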
sEH activator – activators of human soluble epoxide hydrolase | purified human sEH enzymatic activity, activator screen | P34913 | activation, % at 2 µM | hit rate 0.04% among 91,000; in the data active = activation above about 37%
sEH inhibitor – blocks human soluble epoxide hydrolase activity; recombinant human sEH enzymatic activity assay; hit rate 0.34% among 91,000; AID 707; inhibition, % at 2 µM; P34913; in the data active = inhibition above about 80%
Of the large screens only hits and unclear results are named; the others gave an inactive call. Hits are enriched below; roughly 27% of the tested compounds scored in any of these assays.

Cc1ccc(C2CC(=O)N3CN(c4ccc(Br)cc4)CSC3=C2C#N)o1 (stereo not drawn)	CYP2C19 inh 90.1, CYP2C9 inhib 97.9
COCCNC(=O)CN1C(=O)CC(C)(C)S(=O)(=O)c2ccccc21	none (no result: sEH activator, sEH inhibitor)
Brc1cc2[nH]cnc2c2ccccc12	CYP2C19 inh 50
COc1ccc(-c2cc(-c3cc(OC)ccc3O)[nH]n2)cc1	none
CC(C)CNc1oc(-c2ccc(F)cc2)nc1C#N	none
CCOc1cc(N2CCOCC2)c(OCC)cc1NC(=O)COc1ncnc2ccc(Br)cc12	none
COC(=O)CN1C(=S)N(c2ccc(Cl)cc2)C(=O)C1CC(=O)Nc1ccc(Cl)cc1 (stereo not drawn)	none (no result: CYP2C19 inh, CYP2C19 act, CYP2C9 activ, CYP2C9 inhib)
COc1cc(C(=O)Nc2ccc(S(=O)(=O)Nc3nccc(C)n3)cc2)cc(OC)c1OC	none
Cc1ccc([N+](=O)[O-])cc1N/C=C1\CCc2ccccc2C1=O	none
CCCCn1c(SCC(=O)Nc2nnc(C)s2)nnc1-c1ccoc1C	CYP2C9 inhib 81
COc1ccc(-c2noc(C3CCCN(S(=O)(=O)c4ccc(C)c(Cl)c4)C3)n2)cc1OC (stereo not drawn)	CYP2C19 inh 68, CYP2C9 inhib 57
CCOC(=O)C(NC(=O)c1ccccc1)(Nc1cc(C)on1)C(F)(F)F (stereo not drawn)	CYP2C19 inh 62
COc1ccc(C2/C(=C(\O)c3cccc(OC)c3)C(=O)C(=O)N2c2ccccn2)cc1 (stereo not drawn)	CYP2C9 inhib 68.9
COc1ccc(NC(=O)Cc2nnc(SCC(=O)Nc3cc(C)ccc3OC)n2C)cc1	CYP2C19 inh 95
Cc1nn(Cc2c(F)c(F)c(F)c(F)c2F)c(C)c1NC(=O)c1ccc(COc2ccc(F)cc2)o1	none
CCCCN(C)C(=O)C1CCC(=O)N(c2cc(OC)c(OC)c(OC)c2)C1c1ccc(OC)cc1 (stereo not drawn)	none (no result: CYP2C19 inh, CYP2C19 act, CYP2C9 activ, CYP2C9 inhib)
O=C(COC(=O)CC1CC2CCC1C2)NC(=O)NCc1ccco1 (stereo not drawn)	CYP2C19 inh 63, CYP2C9 inhib 70
COc1ccc(N(Cc2ccccc2)S(=O)(=O)c2cccc(C(=O)NC3=NCCS3)c2)cc1	CYP2C19 inh 71, CYP2C9 inhib 97
Cn1cccc1C(=O)OCc1cc(Cl)cc2c1OCOC2	CYP2C9 activ 2.2
Cc1nn(Cc2cccc(C(=O)NC(C)c3ccc(C(C)(C)C)cc3)c2)c(C)c1[N+](=O)[O-] (stereo not drawn)	CYP2C19 inh 78.2, CYP2C9 inhib 86.7
CCCOc1nc2c(c(=O)n(C)c(=O)n2C)n1CC	none (no result: sEH activator, sEH inhibitor)
COc1cc2c(cc1OC)CN(c1ccc(-c3ccccc3OC)nn1)CC2	CYP2C19 inh 62, CYP2C9 activ 2.4 (no result: sEH activator, sEH inhibitor)
N=C1C(c2nc3ccccc3[nH]2)=C(O)CN1c1ccccc1	none
CN(C(=O)c1ccc(S(=O)(=O)NC2CCCC2)cc1)C1CCCCC1	none
COc1ccc(NC(=O)C(C)Sc2ccccc2)cc1 (stereo not drawn)	CYP2C19 inh 51, CYP2C9 inhib 64
CCCCOc1ccc(CNC(=O)NS(=O)(=O)c2ccc(OCC)cc2)cc1	CYP2C9 inhib 86.4
Cc1nn(C(C)C(=O)NNC(=S)Nc2ccc(Cl)cc2)c(C)c1[N+](=O)[O-] (stereo not drawn)	CYP2C9 inhib 64.3
Cc1cc(C)n(C(=O)CCNC(=O)c2ccccc2Br)n1	CYP2C9 activ 2.1
CCN(CC)S(=O)(=O)c1cc([N+](=O)[O-])ccc1NNC(=O)Nc1ccc(F)cc1	none
CC1CCc2ccc(F)cc2N1S(=O)(=O)c1cccs1 (stereo not drawn)	CYP2C19 inh 62.1
CCC(CC)C(=O)Nc1cccc(S(=O)(=O)c2cccc(NC(=O)C(CC)CC)c2)c1	none
CCNC(=S)NNC(=O)c1cc(-c2ccccc2C)nc2ccccc12	CYP2C9 inhib 60
CCOC(=O)c1ccc(NS(=O)(=O)c2cnc[nH]2)cc1	CYP2C9 inhib 98 (no result: sEH activator, sEH inhibitor)
O=C(CSc1ccc(Cl)cc1)Nc1cccc(-c2nc3ncccc3o2)c1	CYP2C9 inhib 51.1
Cc1nc(NC(=O)c2ccccc2)sc1-c1csc(Nc2cccc(Cl)c2)n1	none
O=S1(=O)CC(N2CCCCC2)C(N2CCCCC2)C1 (stereo not drawn)	none
Cc1ccc(-n2nnnc2-c2cnc3cc4c(cc3c2C)OCO4)cc1	none
Cc1cccc(OCCCCc2c(C)n[nH]c2C)c1	CYP2C19 inh 89.2, CYP2C9 inhib 75.8
COc1ccccc1CNC(=O)CCNS(=O)(=O)c1cccc2nsnc12	CYP2C19 inh 79.9, CYP2C9 activ 2.3
O=C(N1CCN(Cc2ccc3c(c2)OCO3)CC1)C12CC3CC(CC(C3)C1)C2	CYP2C19 inh 66, CYP2C9 inhib 50 (no result: sEH activator, sEH inhibitor)
Cc1ccc(NN2C(=O)C=C(c3ccc(Cl)cc3)C2=O)cc1	CYP2C9 inhib 56
CCOc1cc(C(=O)N(C)c2ccccc2)cc(OCC)c1OCC	CYP2C19 inh 57
COc1ccc(CNC(=O)C2CCCN2C(=O)NC2CCCCC2)cc1 (stereo not drawn)	none
O=C(c1ccccc1)N1CCN(C(=O)c2ccccc2)CC1	none (no result: CYP2C19 inh, CYP2C19 act, CYP2C9 activ, CYP2C9 inhib)
CCOC(=O)Cn1c(=O)oc2cc(S(=O)(=O)Nc3ccc(N(CC)CC)cc3C)ccc21	CYP2C19 inh 67, CYP2C9 inhib 61
O=c1ccccn1Cc1c(F)cccc1Cl	CYP2C19 inh 50
COc1ccc2nc(SCC(=O)Nc3ccc(S(=O)(=O)Nc4nccc(C)n4)cc3)[nH]c2c1	none
COCCn1c(Sc2ccccc2)nc2c1c(=O)[nH]c(=O)n2C	none (no result: sEH activator, sEH inhibitor)
CCc1ccc2c(c1)C(c1ccc([N+](=O)[O-])cc1)=NNC(c1ccc(F)cc1)=N2	none
CCOC(=O)c1ccc(NC2c3ccccc3C(=O)N2c2ccccn2)cc1 (stereo not drawn)	none
COc1cc(C)c(S(=O)(=O)n2nnc3ccccc32)cc1C	none
COCCCn1c(SCC(=O)NCc2ccco2)nc2sc3c(c2c1=O)CCC3	none
CCc1ccc(-c2nc(CSCC(=O)NCCCN3CCCC3=O)c(C)o2)cc1	CYP2C9 inhib 87.7
O=C(NCc1cccnc1)c1ccc(=O)oc1	none
O=C(c1cccnc1)N1CCN(S(=O)(=O)c2ccc3ccccc3c2)CC1	none
Cc1ccc(C)n1-c1ccc(N2CCOCC2)nc1	none
CCCN(CCC)CCNc1c(N2CCN(C(=O)OCC)CC2)c(=O)c1=O	none
CCC(=O)N1CCCc2cc(S(=O)(=O)N3CCN(c4ccccc4F)CC3)ccc21	CYP2C19 inh 95.5, CYP2C9 inhib 99.9
CN(C)S(=O)(=O)N1CCN(S(=O)(=O)N(C)C)CC1	none
CCOC(=O)c1ccccc1NC(=O)CN(c1ccccc1OC)S(C)(=O)=O	none
CCOC(=O)c1cc(C)n(Cc2ccccc2)c1C	CYP2C19 inh 65.3, CYP2C9 inhib 50.1
CC(C)c1ccc(NC(=O)NC2CCN(CC(=O)Nc3cccc4ccccc34)CC2)cc1	CYP2C19 inh 56, sEH inhibitor 90
Cc1cc(Cl)c(S(=O)(=O)N2CCN(c3ccc(F)cc3)CC2)cc1OCC(=O)NC1CCCCC1	CYP2C19 inh 83, CYP2C9 inhib 96

From PubChem BioAssay
